Compound activity (PubChem)
A selection: hits, their analogues and other compounds. The true share with any hit is near 4.7%.
Cav32 inh: inhibitors of human Cav3.2 T-type calcium channel. Cav3.2-expressing cells, Fluo-4 calcium fluorescence FDSS; active compounds read low. B-score at 10 µM. 100,000 tested, 4% active. AID 449739;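 active = single-dose well whose peak fluorescence ratio is a statistical outlier from its plate by either plate-standardised score or position-corrected B-score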
hDAT+cocaine: modulates human dopamine transporter uptake under cocaine; Q01959; LLC-PK1 hDAT cells, [14C]-dopamine uptake with cocaine IC80; actives deviate in either direction; B-score at 10 µM; 110,000 tested, 1.3% active; AID 449768;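 active = Z score or B-score, a plate-position-corrected score, falls beyond the plate's 99.7% confidence bounds, in either direction; inactive = both scores lie inside the 99.7% bounds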;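 note: scored against the spread of the other compound wells on the same plate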
Target sequence (Q01959 whole entry, looked up): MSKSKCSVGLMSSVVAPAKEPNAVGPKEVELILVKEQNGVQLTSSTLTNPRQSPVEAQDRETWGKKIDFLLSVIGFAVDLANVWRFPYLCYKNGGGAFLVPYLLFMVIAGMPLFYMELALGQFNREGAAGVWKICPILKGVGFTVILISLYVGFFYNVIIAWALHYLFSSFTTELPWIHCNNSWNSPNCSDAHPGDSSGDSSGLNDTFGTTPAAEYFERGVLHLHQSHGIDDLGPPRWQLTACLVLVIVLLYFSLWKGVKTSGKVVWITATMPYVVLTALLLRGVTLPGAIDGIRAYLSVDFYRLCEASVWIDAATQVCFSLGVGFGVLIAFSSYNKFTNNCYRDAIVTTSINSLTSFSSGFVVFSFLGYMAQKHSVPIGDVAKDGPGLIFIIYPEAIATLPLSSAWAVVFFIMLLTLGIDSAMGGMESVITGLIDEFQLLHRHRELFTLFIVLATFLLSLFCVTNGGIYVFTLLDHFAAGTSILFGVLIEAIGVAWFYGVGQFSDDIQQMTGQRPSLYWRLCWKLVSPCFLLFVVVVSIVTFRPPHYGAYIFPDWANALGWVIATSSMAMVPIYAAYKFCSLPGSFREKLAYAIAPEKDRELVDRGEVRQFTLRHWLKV
Pyk2 oligo antag: antagonists of human Pyk2 oligomerization; z-score (the deposit names both 25 µM and 10 µM); Q14289; Q293 cells, Pyk2 FERM NanoBiT luminescence; active compounds read low; 99,000 tested, 0.83% active;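 active = Z-score of -3 or lower, scaled per plate to the spread of control and sample wells; inactive = z-score above -3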;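 note: negative z-score means lost luminescence so less FERM oligomerization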
PLK1 kinase inh: PLK1 (human) kinase inhibition | inhibition, % at 10 µM | 97,000 tested, 0.53% active | recombinant PLK1 kinase, TR-FRET peptide phosphorylation | P53350;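 active = inhibition of 50% or more in the single-concentration screen; inactive = inhibition below 50%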;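 note: 0% = DMSO max control and 100% = H-89 dihydrochloride min control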
SDO1 yeast rescue: restores growth of sdo1-depleted yeast | S. cerevisiae sdo1-depleted JHY4D growth rescue, OD600 30 h; active compounds read high; pdr5 snq2 efflux-pump mutant strain | z-score at 10 µM | AID 817 | 140,000 tested, 0.21% active;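 active = z-score above 3 at both the 24 hr and the 30 hr optical density reads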;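 note: z-score against mean and SD of all compound wells on the same plate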
PLK1 PBD inh: inhibitors of human Plk1 polo box domain binding; inhibition, %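 (tested at about 20 µM)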; Plk1 PBD phosphopeptide binding, fluorescence polarization; AID 693; 97,000 tested, 0.13% active; P53350; in the data active = inhibition above about 34%, passing the limit was not always enough
The depositor's hits bear a star; / = not tested or not shown.

SMILES	Cav32 inh	hDAT+cocaine	Pyk2 oligo antag	PLK1 kinase inh	SDO1 yeast rescue	PLK1 PBD inh
O=C(COc1ccc(S(=O)(=O)N2CCc3ccccc32)cc1Cl)NCc1ccccn1	-1.8	2.2*	0.38	-7	-0.43	10
CCc1nnc(NC(=O)CSc2nnc(-c3cc4ccccc4cc3O)n2CC)s1	-1.7	0.89	-3*	/	-0.35	/
O=C(c1ccco1)N(Cc1ccc([N+](=O)[O-])cc1)c1ccc(Br)cc1	-6.6*	2.9*	-0.79	-1	-1.4	-36
CC(C)(C)N1CC(COc2ccccc2)OC1=O (stereo not given)	-0.56	-8.9*	-0.11	-11	-0.09	20
CCOc1ccc(C(=O)NC(=S)NCc2cccnc2)cc1[N+](=O)[O-]	/	/	/	/	-0.08	/
Cc1cnc(N)c2c(=O)oc3ccccc3c12	-0.62	-1.6	/	52*	-0.57	-18
O=S(=O)(c1ccccc1)c1cnn(-c2ccccc2)c1-c1ccc(Cl)cc1	-3.9*	-0.46	-2.1	-11	-0.79	15
CCN(CC)S(=O)(=O)c1cc(C(=O)OCC(=O)NC(=O)c2cccn2C)ccc1C	/	/	/	/	-0.08	/
CCOc1cc(S(=O)(=O)NCCc2cccc(C)c2)c(OCC)cc1-n1cnnn1	-2.5	0.091	0.82	-3	0.08	5
Cc1cccc(NC(=S)N2CCOCC2)c1C	/	/	/	/	1.6	/
O=C(CSc1nc2ccccc2s1)Nc1cc(S(=O)(=O)N2CCOCC2)ccc1O	/	/	/	/	1.3	/
COc1ccccc1CNC(=O)c1cc2sccc2n1C	0.37	-0.097	-1	/	-0.56	/
COc1cccc(C(=O)CN2C(=O)C(C)(C)Oc3ccc(C(=O)N4CCCCCC4)cc32)c1	-3.2	0.51	-0.94	/	-0.02	/
COC(=O)c1cccc(-n2nnnc2SCC(=O)Nc2nc3c(s2)CCCC3)c1	-4.8*	1.3	0.97	-13	-1.7	5
CC1CC(=O)Nc2ccccc2N1S(=O)(=O)c1cccc(Cl)c1 (stereo not given)	/	/	/	/	-0.14	/
CCOc1cc(-c2cc(-c3ccccc3)nc(N)c2C#N)ccc1O	0.56	-0.86	-3.4*	-5	-1.3	-15
COc1ccc(S(=O)(=O)NCCc2c(C)nn(C)c2Oc2ccccc2)cc1	-1.6	0.2	-1.6	-11	-0.63	4
O=C(OCC#Cc1c(COC(=O)c2ccccc2)nnn1Cc1ccccc1)c1ccccc1	-0.56	-0.32	/	/	/	/
Cc1ccc2nc(SCC(=O)Nc3ccc4c(c3)OCCO4)[nH]c2c1	-1.5	-0.054	-0.74	-9	-0.5	3
CCCNC(=O)NC(=O)COC(=O)c1ccc(OC)c(S(=O)(=O)N2CCCc3ccccc32)c1	-7.5*	0.18	-2.5	-6	-0.61	5
COc1c(C(CC(C)C)OC(C)=O)ccc2c1C(=O)OCc1cc(C)cc(O)c1O2 (stereo not given)	-3.8*	0.54	/	/	/	/
Cc1[nH]c(=O)c(C(=O)/C=C/c2ccccc2F)c2c1CCCC2	0.99	-0.57	-2.5	-11	-1.2	-22
O=C(Oc1cc(=O)n2ccccc2n1)c1ccccc1	/	/	-0.04	/	0.58	/
COC(=O)C1=C(Nc2ccc(C)cc2)C=C(C)C(C(=O)OC)C1c1ccc(OC)cc1 (stereo not given)	-4.1*	1.6	-1.8	-6	-0.05	9
Cc1ccc(C2(c3ccc(C)cc3)CC2C(=O)Nc2ccc([N+](=O)[O-])cc2O)cc1 (stereo not given)	-1.9	-1	-3.4*	-11	-1.7	-5
SMILES	Cav32 inh	hDAT+cocaine	Pyk2 oligo antag	PLK1 kinase inh	SDO1 yeast rescue	PLK1 PBD inh
COC(=O)C1=C[C@@H](C(=O)OC)[C@@H]2C3=C(C(=O)[C@@]2(C)NC(=O)c2ccccc2)[C@H](c2ccccc2)n2c(=O)n(-c4ccccc4)c(=O)n2[C@@H]3C1	0.46	-1.8	/	/	/	/
Cc1cccc(Cn2cc(SCC(=O)Nc3nccs3)c3ccccc32)c1	-4.6*	-1.5	/	-7	-0.39	-2
O=c1cc(N2CCc3ccccc3C2)[nH]c(=O)n1Cc1ccc(F)cc1	-4*	0.45	-1.3	-14	0.33	10
Cc1nnc(SCc2nc3ccccc3[nH]2)s1	-0.15	-0.012	-0.19	-2	1.2	-9
CCOC(=O)NC(=O)/C(C#N)=N/Nc1c(F)cccc1F	-1.1	-0.48	0.86	-3	0.48	19
O=C(NCCc1cccc(F)c1)/C(=C/c1cccnc1)NC(=O)c1ccccc1	/	/	/	/	-0.82	/
O=C(CSc1nnc(-c2ccc(F)cc2)o1)Nc1ccccc1N1CCOCC1	-1.4	3.3*	0.23	-6	/	8
CC(=Nc1ccccc1)c1sc2ccccc2c1O	-1.6	2.3*	-0.05	-3	-1.3	-38
C=CCc1ccc(OCC(O)CN2CCCCC2)c(OC)c1 (stereo not given)	-2.2	0.32	0.06	-1	-0.14	-4
CCc1nccn1S(=O)(=O)c1ccc(Br)cc1Br	-1.2	0.32	-0.15	/	-0.83	/
O=C(/C=C/c1ccccc1)NCCSCc1ccc(Cl)cc1	/	/	/	/	-0.61	/
CN1CCC(=C2c3ccccc3C=Cc3ccccc32)CC1	-5*	-0.076	/	/	0.04	/
CCOC(=O)c1cc(=O)n2nc(-c3ccc(C)cc3)nc2s1	0.9	-8.4*	1.2	-2	0.4	0
COCCNC(=O)c1ccc(C)c(S(=O)(=O)Nc2ccc(C)cc2)c1	2.3	-1.1	-0.31	-11	0.25	3
COc1ccc(C(=O)Cn2c(Br)nc3c2c(=O)n(C)c(=O)n3C)cc1OC	-0.035	-0.79	2	-3	0.74	-1
COc1ccccc1C(CCN(Cc1cccs1)C(C)=O)c1ccco1 (stereo not given)	-5*	0.76	-0.51	-5	-0.6	-22
CC1CCN(C(=O)COC(=O)[C@H](C)NS(=O)(=O)/C=C/c2ccccc2)CC1	-5.9*	-0.39	0.83	-13	-0.27	-14
CC(Nc1ccc(Br)cc1)C(=O)N/N=C/c1ccccc1OCc1ccccc1 (stereo not given)	-3.3	-0.0025	-0.6	-2	-1.1	-2
Cc1cccc2cc(CN(Cc3nnnn3Cc3ccco3)C3CCCC3)c3nnnn3c12	/	-7.4*	-0.64	-4	-1.1	10
NC1=NC[C@H](Cc2ccc(O)cc2)N1CCCCC1CCCCC1	-0.18	-4.1*	/	/	/	/
CN(c1ccccc1)C(c1ccc(F)cc1)c1nnnn1C1CCCC1 (stereo not given)	-7.5*	-0.0018	-1.6	-4	-0.94	0
CC(=O)Oc1ccc2c(=O)c(Oc3ccccc3)coc2c1OC(C)=O	/	/	/	/	-0.29	/
